Records with an inconclusive call do not appear. Activity calls are given as the source filed them. Unless noted, calls come from the whole dose curve; as a rule, active = well fitted curve in either direction with a large enough effect (not every such curve was filed as active); inconclusive = small, poorly fitted or top-dose-only effect, or another doubt; inactive = flat fitted curve, though single readings scatter.
What was measured:
[1] = molecular target: Lysosomal acid glucosylceramidase (Homo sapiens) (UniProt P04062); test: Glucocerebrosidase-p2 (AID 348; in the data active = potency below about 10 µM; note: potency is the fitted concentration of half-maximal effect); conditions: purified GBA, blue fluorogenic substrate, 40 min
Summary of the method: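 Compounds titrated from 0.6 nM upwards against 0.2 nM enzyme in pH 5.9 citric acid/KH2PO4, taurocholate, tween-20; blue fluorogenic substrate 80 uM, 40 min room temperature, stopped and read Ex 365/Em 440 for AC50.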

[2] = AP1 Signaling Pathway (AID 357); conditions: ME-180 AP-1-bla reporter, EGF-induced, beta-lactamase ratio, 5 h; at 7.69 µM (top of the series) unless noted; note: % is set by controls: 0 for no effect and ±100 for the full control effect
Summary of the method: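 ME-180 cells with beta-lactamase reporter under AP-1 response element, stimulated with EC50 EGF; compounds tested in titration series, 5 h at 37 °C. CCF4 substrate added 2.5 h at room temperature; 460/530 nm emission ratio gave %activity and AC50.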

[3] = molecular target: Cytochrome P450 1A2 (Homo sapiens) (UniProt P05177); test: p450-cyp1a2 (AID 410; calls by dose curve; note: potency is the fitted concentration of half-maximal effect;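 for activity change, negative = inhibition: -100% = full effect of reference inhibitor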); conditions: recombinant CYP1A2, luciferin-ME demethylation, luminescence; series mostly up to 57 µM
Summary of the method: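 Human CYP1A2 (20nM) demethylated Luciferin-ME at its Km (100uM) in 100mM KPO4. After 10 min compound preincubation, NADPH regeneration ran the reaction 60 min at room temperature. Luciferin was read by luminescence, normalized to 57 uM furafylline.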

[4] = NFAT Signaling Pathway (AID 444); conditions: Jurkat NFAT-bla M1, carbachol, beta-lactamase ratio, 5 h; at 7.69 µM (top of the series) unless noted;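 note: carbachol stimulus at about its EC50 of 1 µM final; % is set by controls: 0 for no effect and ±100 for the full control effect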
Summary of the method: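 Read-out: CCF4 FRET ratio (460 nm/530 nm) after 1 h RT dye loading, used for %activity and AC50 from titration series. Cells: Jurkat NFAT-β-lactamase/M1 line, treated with compound plus 1 uM carbachol for 5 h, 37 °C.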

[5] = Stat Signaling Pathway (AID 446); conditions: ME-180 (cervical carcinoma) SIE beta-lactamase reporter, IL-6 stimulated, 5 h; at 7.69 µM (top of the series) unless noted;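 note: ME-180 cervical cancer cells given 40 pM IL-6 alongside compound; SIE-controlled beta-lactamase reporter measured as 460/530 nm FRET emission ratio; % is set by controls: 0 for no effect and ±100 for the full control effect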
Summary of the method: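 IL-6/STAT signaling read in ME-180 cells via an SIE beta-lactamase reporter. Stimulus was 40 pM IL-6 (its AC50) for 5 hrs, so both activation and inhibition register.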

[6] = molecular target: Glucocorticoid receptor (Homo sapiens) (UniProt P04150); test: GR-GFP Redistribution (AID 450;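 active = compounds whose dose series gives a full or clear partial fitted curve of increased nuclear translocation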; note: potency is the fitted concentration of half-maximal effect); conditions: U2OS GR-GFP nuclear translocation, laser cytometry, 2 h
[7] = molecular target: Glucocorticoid receptor (Homo sapiens) (UniProt P04150); test: GR-EFC Redistribution (AID 451; calls by dose curve; note: potency is the fitted concentration of half-maximal effect); conditions: CHO-K1 GR-EFC translocation, beta-gal luminescence, 2 h
Summary of the method: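 Translocation of GR-ED fusion to nuclear EA restores b-gal, read by luminescence after 1 h room-temperature detection. Engineered CHO-K1 biosensor cells, 1,000/well, exposed 2 h at 37 C to titrations up to 46 uM final.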

[8] = molecular target: Mitogen-activated protein kinase 10 (Mus musculus) (UniProt Q61831); test: JNK3 AlphaScreen Assay (AID 530); conditions: JNK3 lysate, c-Jun phosphorylation; series mostly up to 57.1 µM;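 note: kinase came from lysate of stimulated human HepG2 cells; signal reports phosphorylation of biotinylated GST-cJun 1-79 at Ser73 with 10 µM ATP; % is set by controls: 0 for no effect and ±100 for the full control effect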
Summary of the method: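 Room-temperature AlphaScreen kinase assay; pre-activated HepG2 lysate as JNK3 source, biotin-GST-cJun(1-79) substrate, 10 uM ATP, compound 15 min preincubation.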

[9] = molecular target: 3',5'-cyclic-AMP phosphodiesterase 4B (Homo sapiens) (UniProt Q07343); test: qHTS Assay for Inhibitors of PDE-IV (AID 607; active = well fitted activation curve with a large enough effect in the main read-out, with a control signal flat, not every such curve was filed as active; note: % of control where 0% means no effect); conditions: HEK293 ACTOne CNG channel cells, membrane potential fluorescence; series mostly up to 22.9 µM
Summary of the method: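 Live HEK293 cells with a modified cyclic nucleotide-gated (CNG) channel report intracellular cAMP via membrane-potential dye fluorescence (ex 535/em 590 nm). Endogenous PDE-IV was targeted. Compounds were tested at up to 22.9 uM final; RO 20-1724 100 uM served as control.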

[10] = molecular target: Cytochrome P450 3A4 (Homo sapiens) (UniProt P08684); test: qHTS Assay for Inhibitors and Substrates of Cytochrome P450 3A4 (AID 884; active = well fitted curve in the direction sought with a large enough effect; an effect the other way counts as inactive or inconclusive; note: potency is the fitted concentration of half-maximal effect; nearly all actives have a fitted effect of over 50% in size); conditions: recombinant CYP3A4, Luciferin-PPXE luminescence; series mostly up to 57.1 µM
Summary of the method: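 20 nM human CYP3A4 with 25 uM Luciferin-PPXE (at KM) in 200 mM KPO4, preincubated 10 min with compound; NADPH regeneration started a 60 min RT reaction. Luciferin detected by luminescence, normalized to 57 uM ketoconazole as full inhibition.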

[11] = molecular target: Cytochrome P450 3A4 (Homo sapiens) (UniProt P08684); test: qHTS Assay for Activators of Cytochrome P450 3A4 (AID 885; active = well fitted curve in the direction sought with a large enough effect; an effect the other way counts as inactive or inconclusive; note: nearly all actives have a fitted effect of over 65% in size); conditions: recombinant CYP3A4, Luciferin-PPXE luminescence, 60 min; series mostly up to 57.1 µM
Summary of the method: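 Quantitative HTS format: compounds preincubated with 20nM human CYP3A4 and Luciferin-PPXE substrate at KM, reaction started by NADPH regeneration, stopped after 60 min, luciferase luminescence read 20 min later.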

[12] = molecular target: Cytochrome P450 2C19 (Homo sapiens) (UniProt P33261); test: qHTS Assay for Inhibitors and Substrates of Cytochrome P450 2C19 (AID 899; active = well fitted curve in the direction sought with a large enough effect; an effect the other way counts as inactive or inconclusive; note: potency is the fitted concentration of half-maximal effect; nearly all actives have a fitted effect of over 60% in size); conditions: recombinant CYP2C19, luciferin-H EGE luminescence; series mostly up to 57.1 µM
Summary of the method: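 Reactions contain 5nM enzyme, 10uM Luciferin-H EGE (KM) and 50mM KPO4; compound preincubates 10 min at 37C, NADPH regeneration starts turnover for 60 min. Luminescence after detection reagent gives activity.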

[13] = Confirmation and Secondary Assay for Modulators of Hemoglobin Beta Chain Splicing at IVS2 654 locus (AID 910; active = well fitted curve in the direction sought with a large enough effect; an effect the other way counts as inactive or inconclusive;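 note: HeLa cells stably carrying EGFP split by mutant beta-globin IVS2-654 intron; per-well total GFP intensity by laser scanning cytometry after 2-day treatment; % of control where 0% means no effect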); conditions: HeLa EGFP-654 splicing reporter, GFP fluorescence, 48 h; series mostly up to 38.3 µM
Summary of the method: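 Readout: per-well total peak green fluorescence (488 nm ex, 500–520 nm em) from objects 5–250 µm, reflecting correct splicing of an EGFP-654 reporter. Compounds were applied for 2 days at 37 °C to overnight-plated HeLa EGFP-654 cells; controls were DMSO and 500 nM IVS2-654 PNA.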

[14] = Confirmation and Secondary Assay for Modulators of Hemoglobin Beta Chain Splicing at IVS2 705 locus (AID 930; active = well fitted curve in the direction sought with a large enough effect; an effect the other way counts as inactive or inconclusive;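 note: HeLa cells stably expressing the EGFP-705 splicing reporter; GFP fluorescence per well restored by corrected splicing of the IVS2-705 intron in EGFP; % of control where 0% means no effect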); conditions: HeLa EGFP-705 splicing reporter, GFP fluorescence, 48 h; series mostly up to 38.3 µM
Summary of the method: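 Assay measures total GFP intensity per well in HeLa EGFP-705 cells after 2 days with compound; mis-splicing normally truncates EGFP, so fluorescence indicates corrected splicing.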

[15] = qHTS Assay for Lipid Storage Modulators (AID 1519; calls by dose curve); conditions: Drosophila S3 cells, BODIPY lipid droplet/cell ratio, laser cytometry, cells loaded with oleic acid; for activity change, negative = inhibition: at 57.5 µM (top of the series)
Summary of the method: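 Cells seeded at 5,000 per well were treated with compounds over a concentration series and loaded with oleic acid (400 uM, as added). Lipid droplet fluorescence (488 nm excitation, 500-530 nm channel) was read by laser-scanning cytometry and normalized to 20 uM Triacsin C.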

[16] = Primary qHTS for small molecule stabilizers of the endoplasmic reticulum resident proteome: Secreted ER Calcium Modulated Protein (SERCaMP) assay (AID 1508630; active = well fitted curve in the direction sought with a large enough effect; an effect the other way counts as inactive or inconclusive; note: % is set by controls: 0 for no effect and ±100 for the full control effect); conditions: SH-SY5Y GLuc-SERCaMP (Gaussia luciferase released on ER calcium loss) secretion, thapsigargin, luminescence; series mostly up to 38.4 µM
Summary of the method: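 GLuc-SERCaMP-expressing SH-SY5Y cells, pretreated 16 h with compound, are challenged with thapsigargin to empty ER calcium stores; after 4 h, coelenterazine is added directly to the medium and luminescence is imaged.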

[17] = measured here: cell count channel max response
[18] = measured here: lipid channel max response

Lysosomal acid glucosylceramidase (Homo sapiens), sequence (P04062 whole entry, looked up): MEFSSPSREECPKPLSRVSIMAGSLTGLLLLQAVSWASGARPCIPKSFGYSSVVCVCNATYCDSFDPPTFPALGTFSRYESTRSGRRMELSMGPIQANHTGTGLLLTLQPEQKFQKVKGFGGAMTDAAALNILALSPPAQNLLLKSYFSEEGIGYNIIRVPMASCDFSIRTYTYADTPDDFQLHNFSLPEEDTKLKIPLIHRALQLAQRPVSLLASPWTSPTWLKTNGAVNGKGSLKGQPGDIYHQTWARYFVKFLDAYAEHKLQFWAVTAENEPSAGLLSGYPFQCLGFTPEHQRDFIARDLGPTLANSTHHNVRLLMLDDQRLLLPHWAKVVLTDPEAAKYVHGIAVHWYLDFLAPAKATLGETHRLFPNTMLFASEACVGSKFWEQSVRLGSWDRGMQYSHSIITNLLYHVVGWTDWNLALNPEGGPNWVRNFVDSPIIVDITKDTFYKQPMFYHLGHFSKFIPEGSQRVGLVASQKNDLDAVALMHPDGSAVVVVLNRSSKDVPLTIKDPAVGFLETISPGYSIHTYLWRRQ
Cytochrome P450 1A2 (Homo sapiens), sequence (P05177 whole entry, looked up): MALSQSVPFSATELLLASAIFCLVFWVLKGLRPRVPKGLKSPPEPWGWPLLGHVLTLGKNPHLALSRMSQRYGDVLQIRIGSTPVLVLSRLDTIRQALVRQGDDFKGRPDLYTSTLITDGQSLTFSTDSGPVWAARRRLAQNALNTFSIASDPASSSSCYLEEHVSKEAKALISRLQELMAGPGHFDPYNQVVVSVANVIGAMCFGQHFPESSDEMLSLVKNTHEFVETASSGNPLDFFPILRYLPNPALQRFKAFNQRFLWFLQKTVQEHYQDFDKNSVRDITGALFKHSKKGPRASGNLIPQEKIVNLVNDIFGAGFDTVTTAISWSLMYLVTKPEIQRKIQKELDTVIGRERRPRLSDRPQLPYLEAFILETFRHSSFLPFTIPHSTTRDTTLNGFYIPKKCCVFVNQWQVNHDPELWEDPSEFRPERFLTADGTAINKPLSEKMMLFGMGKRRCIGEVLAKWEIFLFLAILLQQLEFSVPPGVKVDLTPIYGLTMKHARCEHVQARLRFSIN
Glucocorticoid receptor (Homo sapiens), sequence (P04150 whole entry, looked up, the tested form may be a part): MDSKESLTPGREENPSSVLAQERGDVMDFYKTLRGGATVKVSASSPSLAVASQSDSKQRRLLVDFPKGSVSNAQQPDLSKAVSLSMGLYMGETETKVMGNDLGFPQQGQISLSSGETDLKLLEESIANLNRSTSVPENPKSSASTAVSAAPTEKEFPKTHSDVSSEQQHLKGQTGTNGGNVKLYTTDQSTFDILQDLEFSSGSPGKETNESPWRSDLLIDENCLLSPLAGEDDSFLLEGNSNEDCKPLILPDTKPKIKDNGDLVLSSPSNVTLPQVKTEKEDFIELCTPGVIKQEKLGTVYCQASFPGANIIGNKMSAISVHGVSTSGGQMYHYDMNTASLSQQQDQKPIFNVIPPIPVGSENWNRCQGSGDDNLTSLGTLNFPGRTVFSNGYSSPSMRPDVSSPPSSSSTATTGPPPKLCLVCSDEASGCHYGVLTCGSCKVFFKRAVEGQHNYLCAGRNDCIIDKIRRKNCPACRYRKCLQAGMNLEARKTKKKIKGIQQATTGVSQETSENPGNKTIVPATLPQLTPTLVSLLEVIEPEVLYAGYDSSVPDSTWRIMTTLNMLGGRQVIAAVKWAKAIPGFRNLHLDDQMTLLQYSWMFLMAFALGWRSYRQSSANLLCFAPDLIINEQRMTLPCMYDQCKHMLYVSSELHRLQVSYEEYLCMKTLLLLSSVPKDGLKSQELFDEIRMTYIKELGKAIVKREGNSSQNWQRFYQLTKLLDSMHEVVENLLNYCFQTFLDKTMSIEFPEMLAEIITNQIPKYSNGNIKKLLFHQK
3',5'-cyclic-AMP phosphodiesterase 4B (Homo sapiens), sequence (Q07343 whole entry, looked up): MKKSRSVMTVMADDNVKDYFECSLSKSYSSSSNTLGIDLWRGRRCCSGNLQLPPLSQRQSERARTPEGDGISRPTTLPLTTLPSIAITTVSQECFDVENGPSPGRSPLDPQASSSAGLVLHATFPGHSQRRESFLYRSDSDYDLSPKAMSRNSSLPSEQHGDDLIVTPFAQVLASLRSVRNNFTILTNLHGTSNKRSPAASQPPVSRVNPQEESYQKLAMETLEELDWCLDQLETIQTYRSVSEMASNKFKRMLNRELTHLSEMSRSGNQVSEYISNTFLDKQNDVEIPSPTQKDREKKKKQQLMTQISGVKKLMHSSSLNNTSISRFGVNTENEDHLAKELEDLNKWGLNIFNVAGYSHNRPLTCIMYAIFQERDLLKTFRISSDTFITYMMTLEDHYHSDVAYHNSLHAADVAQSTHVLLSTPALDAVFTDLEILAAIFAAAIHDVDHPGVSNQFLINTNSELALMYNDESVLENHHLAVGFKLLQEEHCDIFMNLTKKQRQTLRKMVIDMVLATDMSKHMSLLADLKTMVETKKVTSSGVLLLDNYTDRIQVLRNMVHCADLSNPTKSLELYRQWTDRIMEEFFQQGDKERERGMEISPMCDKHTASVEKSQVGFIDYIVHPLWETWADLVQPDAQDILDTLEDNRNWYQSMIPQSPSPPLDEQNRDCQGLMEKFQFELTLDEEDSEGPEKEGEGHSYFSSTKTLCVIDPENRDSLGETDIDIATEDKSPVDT
Cytochrome P450 3A4 (Homo sapiens), sequence (P08684 whole entry, looked up): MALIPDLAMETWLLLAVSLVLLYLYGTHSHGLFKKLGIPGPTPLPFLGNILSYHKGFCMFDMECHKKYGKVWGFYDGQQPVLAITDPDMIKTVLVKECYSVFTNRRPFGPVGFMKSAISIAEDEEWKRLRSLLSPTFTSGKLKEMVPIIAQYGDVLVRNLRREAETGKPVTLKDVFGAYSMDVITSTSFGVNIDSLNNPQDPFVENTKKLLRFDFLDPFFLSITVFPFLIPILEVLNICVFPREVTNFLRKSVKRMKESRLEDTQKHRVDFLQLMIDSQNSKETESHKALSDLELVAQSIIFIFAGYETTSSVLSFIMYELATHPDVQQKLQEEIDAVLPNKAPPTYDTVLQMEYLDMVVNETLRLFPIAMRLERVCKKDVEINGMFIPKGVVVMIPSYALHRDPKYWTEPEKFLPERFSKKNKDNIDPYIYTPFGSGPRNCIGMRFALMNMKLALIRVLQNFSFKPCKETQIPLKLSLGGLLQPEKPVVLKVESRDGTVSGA
Cytochrome P450 2C19 (Homo sapiens), sequence (P33261 whole entry, looked up): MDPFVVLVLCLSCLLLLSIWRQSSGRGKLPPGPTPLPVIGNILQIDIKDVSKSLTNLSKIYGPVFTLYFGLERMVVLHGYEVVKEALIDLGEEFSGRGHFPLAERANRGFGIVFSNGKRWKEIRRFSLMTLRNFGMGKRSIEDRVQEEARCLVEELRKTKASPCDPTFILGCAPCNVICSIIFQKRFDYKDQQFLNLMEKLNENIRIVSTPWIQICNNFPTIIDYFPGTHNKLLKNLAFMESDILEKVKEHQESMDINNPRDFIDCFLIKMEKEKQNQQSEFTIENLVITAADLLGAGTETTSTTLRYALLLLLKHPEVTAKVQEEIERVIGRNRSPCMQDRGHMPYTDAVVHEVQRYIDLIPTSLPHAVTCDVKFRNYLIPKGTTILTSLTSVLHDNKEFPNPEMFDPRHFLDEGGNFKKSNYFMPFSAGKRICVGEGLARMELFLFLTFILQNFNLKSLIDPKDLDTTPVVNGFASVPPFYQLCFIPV

Cc1cccc(CNc2ncncc2-c2cccc(C#N)c2)c1
Potency [1]: > 11.4 µM (inactive) | activity change, negative = inhibition [2]: 0.377% (inactive) | Potency [3]: 2.51 µM (active) | activity change, negative = inhibition [4]: -8.33% (inactive) | activity, negative = inhibition [5]: 14.8% (inactive) | Potency [6]: > 46 µM (inactive) | Potency [7]: > 46 µM (inactive) | outcome [8]: inactive | Potency [9]: inactive | Potency [10]: 0.199 µM (active) | Potency [11]: inactive | Potency [12]: 3.98 µM (active) | outcome [13]: inactive | outcome [14]: inactive | activity change, negative = inhibition [15]: 4.89% (inactive) | max response [15, 17]: 9.06% | max response [15, 18]: 15.9% | Potency [16]: inactive

CC(C)NC(=O)N1CC[C@@]2(CCCN(S(C)(=O)=O)C2)C1
Potency [1]: > 11.4 µM (inactive) | activity change, negative = inhibition [2]: -5.61% (inactive) | Potency [3]: inactive | activity change, negative = inhibition [4]: 0.961% (inactive) | activity, negative = inhibition [5]: -2.56% (inactive) | Potency [7]: > 46 µM (inactive) | outcome [8]: inactive | activity change, negative = inhibition [15]: 0.109% (inactive) | max response [15, 17]: 4.25% | max response [15, 18]: 3.89% | Potency [16]: inactive

COCC(=O)N1CCC[C@@]2(CCN(c3ncccn3)C2)C1
Potency [1]: > 11.4 µM (inactive) | activity change, negative = inhibition [2]: -8.65% (inactive) | Potency [3]: inactive | activity change, negative = inhibition [4]: -4.08% (inactive) | activity, negative = inhibition [5]: -2.01% (inactive) | Potency [7]: > 46 µM (inactive) | outcome [8]: inactive | Potency [9]: inactive | activity change, negative = inhibition [15]: -2.11% (inactive) | max response [15, 17]: 19.1% | max response [15, 18]: 20.3% | Potency [16]: inactive

COCC(=O)N1CCC2(CC1)CCN(c1ccccn1)CC2
Potency [1]: > 11.4 µM (inactive) | activity change, negative = inhibition [2]: -16.4% (inactive) | Potency [3]: inactive | activity change, negative = inhibition [4]: -3.68% (inactive) | activity, negative = inhibition [5]: -8.73% (inactive) | Potency [7]: > 46 µM (inactive) | outcome [8]: inactive | Potency [9]: inactive | activity change, negative = inhibition [15]: 2.07% (inactive) | max response [15, 17]: 0.785% | max response [15, 18]: 4.41% | Potency [16]: inactive

O=C(Nc1ccccc1)N1CC[C@@]2(CCCN(C(=O)c3ccco3)C2)C1
Potency [1]: > 11.4 µM (inactive) | activity change, negative = inhibition [2]: -6.95% (inactive) | Potency [3]: 10 µM (active) | activity change, negative = inhibition [4]: 4.43% (inactive) | activity, negative = inhibition [5]: -3.48% (inactive) | Potency [7]: > 46 µM (inactive) | outcome [8]: inactive | Potency [9]: inactive | activity change, negative = inhibition [15]: 0.607% (inactive) | max response [15, 17]: 5.04% | max response [15, 18]: 7.34% | Potency [16]: inactive

O=C(c1csnn1)N1CCC[C@@]2(CCN(c3ncccn3)C2)C1
Potency [1]: > 11.4 µM (inactive) | activity change, negative = inhibition [2]: -0.372% (inactive) | Potency [3]: 12.6 µM (active) | activity change, negative = inhibition [4]: 8.43% (inactive) | activity, negative = inhibition [5]: 1.56% (inactive) | Potency [7]: > 46 µM (inactive) | outcome [8]: inactive | Potency [9]: inactive | activity change, negative = inhibition [15]: 7.22% (inactive) | max response [15, 17]: 8.99% | max response [15, 18]: 21.1% | Potency [16]: inactive

COCC(=O)N1CCC2(CC1)CN(C(=O)Nc1ccc(OC)cc1)C2
Potency [1]: > 11.4 µM (inactive) | activity change, negative = inhibition [2]: -2.15% (inactive) | Potency [3]: inactive | activity change, negative = inhibition [4]: 21.1% (inactive) | activity, negative = inhibition [5]: 2.17% (inactive) | Potency [7]: > 46 µM (inactive) | outcome [8]: inactive | Potency [9]: inactive | activity change, negative = inhibition [15]: 3.11% (inactive) | max response [15, 17]: 23% | max response [15, 18]: 29.3% | Potency [16]: inactive

Source: PubChem BioAssay (NCATS)
